Assay results as given in PubChem BioAssay (NCI).
Several values for one entry are separate records, joined by “and”; a condition that tells them apart may be missing. Equal entries are not always repeated. This is part of a sample that, as a whole, favours compounds with a hit. Of some 83,000 tested, about 20% had one in any assay.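 Assay: single dose, 48 h. Readout: percent growth (0 = no net growth; negative = cell death). Active: <10.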 A number with no mark means an inactive call. Activity calls are given as the source filed them.

What follows are compounds tested on DU-145 prostate (assay: NCI-60 one-dose screen, 48 h (100 = growth as untreated, 0 = no growth, -100 = all killed)). Settings: 10 µM unless noted.

Compared with `CCOC(=O)C1=C(C)N=C2SC=C(c3ccc(F)cc3)N2[C@H]1c1cn(-c2ccccc2)nc1-c1ccc(Cl)cc1`, `Cc1c(CC(=O)OCCO)cc(-c2ccc(Cl)cc2)n1-c1ccccc1` is lower in growth: 104% for the first, 102% for the second.

First: CCN(C(=O)N1CCN(c2cc3c(cc2F)c(=O)c(C(=O)O)cn3C2CC2)CC1)c1nc(-c2ccccc2)cs1
Second: COc1ccc(-c2csc(NC(=O)CN3CCN(CCO)CC3)n2)cc1NS(=O)(=O)c1cccc2c(N(C)C)cccc12
The growth of the first is lower: 27.1% for the first, 78.4% for the second.

First: C=CCOc1ccc(/C=C2\SC(=S)N(CCc3ccc(O)cc3)C2=O)cc1
Second: O=C1/C(=C/c2ccc(-c3ccccc3C(F)(F)F)o2)SC(=S)N1CCc1ccc(O)cc1
The growth of the first is higher: 98.3% for the first, 66.2% for the second.

Going from `CC1(C)C(N)=Nc2cc(OCCCN3Cc4ccc(OCCc5cn(CC(=O)N6CCC(CCN7CCCC7)CC6)nn5)cc4C3)c(OCC3CC3)cc21` to `CCCn1nc(C(=O)N2CCCCC2)c2c1CCC(N1CCC(c3ccncc3)CC1)C2` (centres undefined), the growth falls from 111% to 105%.

First: O=C1OCC2=C1C(c1cccc(C(F)(F)F)c1)c1cc3c(cc1N2CCO)OCCO3 (centres undefined)
Second: Nc1n[nH]c2cccc(C#Cc3cccc(NC(=O)c4ccc(N5CCOCC5)c(C(F)(F)F)c4)c3)c12
The growth of the first is lower: 16% for the first, 25.7% for the second.

Going from `N#CC1=C(N)Oc2c(sc3c(Br)cccc23)C1c1ccccn1` (centres undefined) to `COc1cc(N=Nc2ccc(O)c3ncccc23)c2ncccc2c1`, the growth falls from 51.2% to 31%.

Compared with `O=C1c2cccc3cccc(c23)C(=O)N1N1C(=O)c2cccc3c(N4CCNCC4)ccc(c23)C1=O`, `O=S(=O)(O)c1ccc(N=Nc2ccc(N=Nc3cccc4ccccc34)c(S(=O)(=O)O)c2)cc1` is higher in growth: 107% for the first, 109% for the second.

First: O=C(Nc1ccc(F)cc1)c1cc2cc(Nc3nc(-c4ccccc4)nc4ccccc34)ccc2oc1=O
Second: Cc1ccc(-c2nc3nc(-c4ccccc4)nc(N4CCN(S(=O)(=O)c5ccccc5)CC4)c3o2)cc1
The growth of the first is higher: 108% for the first, 96.6% for the second.

First: COc1ccc(C/C(C)=C(/c2ccc(OCCN3CCCC3)cc2)c2ccc(OC(=O)NCc3ccccc3)cc2)cc1
Second: C/C(=C(\c1ccc(OCCN2CCOCC2)cc1)c1ccc(OC(=O)C2CCCCC2)cc1)c1ccc(Cl)cc1
The growth of the first is lower: 95% for the first, 103% for the second.

Going from `CCOc1nc(-c2ccccc2)cc2c(O)c(C(=O)N/N=C/c3ccc(N(C)C)cc3)[nH]c(=O)c12` to `CC(=O)c1c(C)nc2ccccc2c1/C=C/c1cccc(C)c1`, the growth falls from 120% to 88.2%.

Going from `COc1ccc2c(c1)CC[C@@H]1[C@@H]2CC[C@]2(C)C3C(=CCC4C(=O)N(c5ccccc5)C(=O)C43)C[C@@H]12` (some centres undefined) to `CCN(c1cc(-c2ccc(CN3CCC(/C=C/S(=O)(=O)c4ccccc4)CC3)cc2)cc(C(=O)NCc2c(C)cc(C)[nH]c2=O)c1C)C1CCOCC1`, the growth falls from 114% to 78.9%.

Going from `CCN(CC)CC#CCOC(=O)[C@]1(C)CCC[C@]2(C)c3ccc(C(C)C)cc3CC[C@@H]12` to `COc1cc(/C=C2/C=C(c3ccc(C(C)(C)C)cc3)N(CCc3ccc(S(N)(=O)=O)cc3)C2=O)cc(OC)c1OC`, the growth falls from 91.9% to 77.1%.

Going from `O=C(CN1C(=O)S/C(=C\C(Cl)=C\c2ccccc2)C1=O)NC1C=CS(=O)(=O)C1` (centres undefined) to `O=C(N=Nc1c(O)[nH]c2ccccc12)Nc1ccccc1Cl`, the growth rises from 24.8% to 98.8%.

Compared with `O=[N+]([O-])c1cc(C(F)(F)F)ccc1Sc1ccc(C(F)(F)F)cc1[N+](=O)[O-]`, `COc1ccc(-c2cc(-c3cccnc3)nc3sc4c(Cl)nnnc4c23)cc1OC` is higher in growth: 64.4% for the first, 94.2% for the second.

Compared with `COc1ccc(Oc2nc(Nc3ccc(N4CCOCC4)cc3)ncc2NC(=O)c2cc(OC)cc(OC)c2)cc1`, `CN1CCN(c2ccc(/C=C/C(=O)c3ccc(O)cc3)cc2)CC1` is lower in growth: 98.7% for the first, 93.2% for the second.

First: COc1cc(F)c(/C=C/c2cc(/C=C/c3cc(OC)c(OC)cc3F)n(-c3cc(F)cc(F)c3)n2)cc1OC
Second: [Cu+].[NH-][C@H]1C[N-]C(=O)[C@H]([C@H]2CCN=C(N)N2)[N-]C(=O)/C(=C\NC(N)=O)[N-]C(=O)[C@H](CNC(=O)C[C@@H](N)CCCN)[N-]C(=O)[C@H](CO)[N-]C1=O
The growth of the first is lower: 43.1% for the first, 112% for the second.

In the case of `C=C1C(=O)O[C@@H]2[C@H]3[C@H](COC(C)=O)[C@@H](OC(C)=O)C[C@H]3C(=C)[C@@H](O)C[C@@H]12`, the growth is reported as 76.5%.

For `O=C(/C=C/c1ccc(Cl)s1)c1ccc(Cl)s1`, the growth was 97.8% and 114%.
In the case of `O=C1c2cc3c(cc2-c2c1c1ccc(Cl)cc1c(=O)n2CCCn1ccnc1)OCO3`, the growth is reported as -42.2% (active).
In the case of `CCCO/N=C/c1ccccn1`, the growth is reported as 102% and 111%.
With `COc1ccc(-c2[nH]c3ccccc3c2-c2ccc(OC)cc2)cc1` the growth was -30.6% (active).
For `CCOC(=O)N(O)c1ccc(/C=C/c2ccccc2)cc1`, the growth was 65.7% and 61.4%.
In the case of `Cc1ccc(-c2nc3nc(-c4ccc(Cl)cc4)nc(N4CCCNCC4)c3o2)cc1`, the growth is reported as -21.9% (active).
